MBNL1-CUG inh: inhibitors of human MBNL1 binding to CUG repeat RNA; Q9NR56; TR-FRET MBNL1-His/biotin-(CUG)12 binding, 665/545 ratio; Potency, µM (titrated, usually from 57.5 µM), without a hit: at the highest dose activity change, negative = inhibition, actives largely listed as inhibitors; 280,000 compounds, 0.036% hits; AID 2675; active means well fitted inhibition curve with a large enough effect in the signal ratio, with a control signal flat, not every such curve was filed as active; inconclusive means small, poorly fitted or top-dose-only effect, or effect the other way, or a change in a side signal; inactive means no such curve, though single readings can be large or run the other way; the % refers to the signal ratio; further: potency means the concentration at half of the fitted maximal effect; on the % scale 0 is the no-effect control and ±100 the full control effect
Target sequence (Q9NR56 whole entry, looked up): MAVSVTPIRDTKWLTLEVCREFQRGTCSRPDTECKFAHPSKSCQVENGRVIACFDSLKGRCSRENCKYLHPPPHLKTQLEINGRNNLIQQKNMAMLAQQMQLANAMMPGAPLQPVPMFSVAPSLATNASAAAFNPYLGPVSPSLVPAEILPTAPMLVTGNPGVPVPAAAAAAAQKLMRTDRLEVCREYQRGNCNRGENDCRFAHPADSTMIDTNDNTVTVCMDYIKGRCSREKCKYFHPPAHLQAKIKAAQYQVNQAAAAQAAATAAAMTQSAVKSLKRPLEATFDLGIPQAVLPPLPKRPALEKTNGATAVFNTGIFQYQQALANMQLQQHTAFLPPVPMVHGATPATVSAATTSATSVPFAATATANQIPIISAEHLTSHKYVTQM
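MBNL1-His + Biotin-(CUG)12, cpd titration 92 nM–58 uM; Tb anti-His Ab 0.055 ng/ul, SA-XL665 5 nM (final); 60 min RT; ratiometric 665/545 nm, Ex 340 nm; normalized to buffer and full-complex controls.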
VP16 counter: counter-screen for ROR gamma inhibitors: Gal4-VP16 reporter. AID 2546. 310,000 compounds, 3.5% hits. Drosophila S2 Gal4-VP16 UAS-luciferase, luminescence, 20 h. Potency, µM (titrated, usually from 53.6 µM), for the others: top-dose activity, negative = inhibition, actives largely listed as inhibitors;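 further: Gal4-VP16 expression switched on by copper sulfate through the metallothionein promoter; potency means the concentration at half of the fitted maximal effect; on the % scale 0 is the no-effect control and ±100 the full control effect; nearly all actives have a fitted effect of over 50% in size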
RORgamma inh: inhibitors of mouse ROR gamma transcriptional activity; P51450; Drosophila S2 Gal4-RORgamma UAS-luciferase reporter, 20 h; Potency, µM (series often up to 53.6 µM), for the others: top-dose activity change, negative = inhibition, most hits filed as inhibitors; 310,000 compounds, 5.4% hits; AID 2551; further: potency means the concentration at half of the fitted maximal effect; on the % scale 0 is the no-effect control and ±100 the full control effect; nearly all actives have a fitted effect of over 60% in size
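Drosophila Schneider cells stably carrying a metallothionein-driven Gal4 DBD–ROR gamma fusion and a UAS-Photinus luciferase reporter were exposed to compound for 1 hr, then induced with copper sulfate (700 uM final) for 20 hr at ambient temperature before luminescence reading.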
Six1-Eya2 inh: blocks human Six1 binding to Eya2. 360,000 compounds, 0.56% hits. AlphaScreen GST-Six1/His-Eya2 binding, biochemical; active compounds read low. Q15475+O00167. activity change, % (test concentration not listed). AID 651725; in the data active means activity change below about -65%; inconclusive means mostly about -30% to -63%; further: on the % scale 0 is the no-effect control and ±100 the full control effect
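Six1/Eya2 binding was read as AlphaScreen signal after compounds were pinned into GST-Six1 plus His-tagged Eya2 (5X stock 250/500 nM) in pH 8.0 Tris/NaCl/TCEP buffer, beads added, then incubated 1 h, 37 C, dark.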
CBFb-RUNX1 inh: inhibitors of human CBF-beta and RUNX1 interaction; AlphaScreen CBFb-His/RUNX1-biotin binding, biochemical; Potency, µM (top dose mostly 59.8 µM), inactives show at the top dose activity, negative = inhibition, hits mostly inhibitors; 230,000 tested, under 10 active; AID 1477; further: % of control where 0% means no effect
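Bead-based AlphaScreen assay; binding partners His-tagged CBF-beta and biotinylated RUNX1 at 30 nM each. Compound exposure 15 min after a 20-min protein preincubation; bead step 90 min; all steps at room temperature.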
CtBP-E1A blk: CtBP/E1A binding inhibition; AlphaScreen GST-E1A/His-CtBP binding, 1536-well; active compounds read low; activity change, % (no concentration beside the values); 340,000 compounds, 0.49% hits; AID 651724; in the data active means activity change below about -65%; inconclusive means mostly about -30% to -63%; further: on the % scale 0 is the no-effect control and ±100 the full control effect
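Protein mix (5X: 125 nM each GST-E1A, His-CtBP) was incubated with pinned compound 2 h at 37 deg C in dark, in 50 mM Tris pH 8.0 buffer with 300 mM NaCl. Glutathione donor and nickel acceptor beads followed; AlphaScreen signal read after 1 h.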
* = called active by the depositor; u = inconclusive; x = not tested or not shown; [ ] = another dose, or the depositor's remark. Hits are enriched below; roughly 5.5% of the tested compounds scored in any of these assays. Unless noted, the call rests on the fitted dose curve; in most records, active means well fitted curve in the direction sought with a large enough effect; inconclusive means small, poorly fitted or top-dose-only effect, or another doubt; inactive means no such curve, though single readings can be large; an effect the other way counts as inactive or inconclusive.

SMILES	MBNL1-CUG inh	VP16 counter	RORgamma inh	Six1-Eya2 inh	CBFb-RUNX1 inh	CtBP-E1A blk
Cc1ccc(C(=O)NCC2CCCO2)cc1S(=O)(=O)N1CCCCC1 (stereo unspecified)	5.1%	-3.0%	-0.6%	2.2	x	7.6
Cc1cc(OCCCCn2ccnc2)cc(C)c1Cl	6.5%	-24.0%	12.6µM*	20.8	-4.5%	-25.2
O=C(ONc1ccc(N=NC(=O)c2ccccc2O)cc1)c1ccccc1	-6.5%	5.7%[0.365 µM]	7.08µM*	-6.2	-5.0%	-1.0
Cc1ccc(-c2c[n+]3c(n2-c2ccccc2)CCC3)cc1	x	u	u	8.3	2.2%	0.4
Cc1ccccc1NC(=O)NCc1ccc2c(c1)OCO2	-1.5%	-3.7%	-21.4%	2.9	-6.0%	-5.3
CC(C)CNC(=O)c1cccc(Cn2cc(Cl)cn2)c1	-2.3%	13.7%	26.5%	0.6	6.6%	7.8
CN(C)NC(=S)Nc1cccc(Cl)c1	x	7.08µM*	2.24µM*	3.9	-0.7%	1.4
COc1cc(NC(=O)c2cc(=O)[nH]c3ccc(S(=O)(=O)N4CCOCC4)cc23)cc(OC)c1	x	x	x	-5.6	x	1.3
Cc1ccc([N+](=O)[O-])cc1NC(=S)NC(=O)CC(C)(C)C	29.3%	22.4µM*	6.31µM*	-5.1	1.3%	-11.3
Cc1ccc(C(=O)Nc2nc(-c3ccccn3)cs2)cc1S(=O)(=O)N1CCOCC1	x	x	x	-91.3*	x	-92.5*
Cc1ccc(C(=O)NC(=S)N2CCN(c3ccccc3F)CC2)cc1	6.3%[11.5 µM]	2.82µM*	0.891µM*	14.9	6.1%	0.8
COc1ccc(NC(=S)Nc2ccc(OCc3ccccc3)cc2)c(OC)c1	u	7.08µM*	7.08µM*	-19.3	2.2%	-22.9
CCCc1c(OCC(O)COc2ccc3c(=O)cc(C(=O)O)oc3c2CCC)ccc(C(C)=O)c1O (stereo unspecified)	x	-15.6%	27.0%	x	4.6%	x
O=C1C(Cc2ccccc2)NC(=S)N1c1ccccc1 (stereo unspecified)	-2.0%	u	11.2µM*	1.4	5.6%	7.1
CCOc1ccc(/C=N/n2c(-c3ccccc3)n[nH]c2=S)cc1	-3.4%	u	1.58µM*	-13.1	x	-2.8
COc1ccc(-c2csc3nc[nH]c(=O)c23)cc1OC	-13.2%	6.9%	16.1%	-1.3	x	-4.4
Cc1ccc(NC(=O)CCn2c(=O)[nH]c3ccsc3c2=O)cc1C	-0.3%	11.4%	u	-0.1	x	0.2
COCCNC(=O)C1CCCN(S(=O)(=O)c2ccc3c(c2)CC(C)N3C(=O)C2CC2)C1 (stereo unspecified)	-10.1%	-1.3%	-2.7%	0.2	x	4.1
CC(C)NC(=S)NNc1nc2ccccc2s1	-3.9%	3.98µM*	2.51µM*	-2.0	-3.1%	0.4
CCN(CC)CCNC(=O)CNC(=O)c1nn(-c2ccc(OC)c(OC)c2)c(=O)c2ccccc12	4.9%	-2.8%	-9.8%	1.0	x	4.1
Fc1ccccc1NC(=S)N(CCN1CCCCCC1)Cc1cccs1	1.7%	-3.4%[10 µM]	12.0%	-1.8	7.3%	-1.6
C=C1C(=O)[C@@]23[C@H](O)C[C@@H]4C(C)(C)CC[C@H](O)[C@@]4(C)[C@@H]2CC[C@@H]1[C@H]3O	-9.6%	5.62µM*	2.82µM*	8.1	11.0%	-5.0
FC(F)(F)c1cccc(/C=N/NC(=S)NC2CCCCC2)c1	-2.2%	6.31µM*	0.562µM*	-0.9	-14.3%	-9.2
Cc1ccc(S(=O)(=O)Nc2cc(C)cn(Cc3ccc(F)cc3)c2=O)cc1	8.3%	17.8µM*	u	-10.5	x	-1.1
CC1CCCCC1NC(=S)Nc1ccc(Cl)cc1Cl (stereo unspecified)	-0.8%	u	3.55µM*	19.5	13.0%	18.9
NC1=NC(c2cn[nH]c2-c2ccc(F)cc2)n2c(nc3ccccc32)N1 (stereo unspecified)	-3.9%	-14.8%	1.7%	x	5.2%	x
